Compound activity: PubChem, several laboratories
dFosB activator – activators of mouse delta FosB homodimer | P13346 | purified delta FosB, TAMRA-CDK5 oligo fluorescence polarization; percent of positive-control signal above neutral wells | activation, % at 25 µM | 0.99% of 340,000 active | AID 493131;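 active = mean activation above about 17%, with every replicate also reaching it, limit read from the data, passing the limit was not always enough; inconclusive = only one of the two conditions met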
Vif imaging – blocks HIV Vif function; inhibition, % at 7.49 µM; 0.35% of 340,000 active; HEK293T cells, Vif self-association by quenched fluorescence, imaging, 24 h; in the data active = inhibition above about 50%, passing the limit was not always enough; inconclusive = no clear call, values can overlap the other calls; inactive = below about 31%
INS-1E GSIS act – primary screen for activators of insulin secretion dependent on glucose, INS-1E cells, GLuc reporter luminescence; 0.61% of 370,000 active; activation, % at 16.6 µM; INS-1E GLuc reporter insulin secretion, 2-3 h;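 active = lowest replicate activation of at least 40%, so every replicate reaches that level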;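 also: 0% = median of neutral control wells and 100% = median of IBMX positive control wells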
A1 inh – inhibitors of the anti-apoptotic protein A1, read as caspase activation; MEF A1-2A-BIM cells, Caspase-Glo 3/7 luminescence, 3 h; percent of clofoctol response, vehicle zero; caspase activation, % (test concentration not listed); 0.066% of 330,000 active;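 active = over half of replicate activation scores above 10%, or exactly half above 10 with the replicate mean above 10; inconclusive = replicate mean below 10 yet half the replicates above 10; inactive = over half of replicates below 10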
Neddylation inh – inhibitors of human cullin neddylation. P61081+Q13564. TR-FRET cullin neddylation, biochemical. inhibition, % at 25 µM. 0.58% of 360,000 active; in the data active = inhibition above about 36%
Target sequence (P61081 whole entry, looked up): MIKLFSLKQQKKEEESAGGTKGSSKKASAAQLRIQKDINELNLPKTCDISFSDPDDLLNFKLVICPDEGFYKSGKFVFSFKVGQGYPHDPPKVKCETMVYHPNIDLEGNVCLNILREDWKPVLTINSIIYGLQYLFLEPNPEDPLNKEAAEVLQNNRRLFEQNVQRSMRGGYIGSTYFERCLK
Target sequence (Q13564 whole entry, looked up): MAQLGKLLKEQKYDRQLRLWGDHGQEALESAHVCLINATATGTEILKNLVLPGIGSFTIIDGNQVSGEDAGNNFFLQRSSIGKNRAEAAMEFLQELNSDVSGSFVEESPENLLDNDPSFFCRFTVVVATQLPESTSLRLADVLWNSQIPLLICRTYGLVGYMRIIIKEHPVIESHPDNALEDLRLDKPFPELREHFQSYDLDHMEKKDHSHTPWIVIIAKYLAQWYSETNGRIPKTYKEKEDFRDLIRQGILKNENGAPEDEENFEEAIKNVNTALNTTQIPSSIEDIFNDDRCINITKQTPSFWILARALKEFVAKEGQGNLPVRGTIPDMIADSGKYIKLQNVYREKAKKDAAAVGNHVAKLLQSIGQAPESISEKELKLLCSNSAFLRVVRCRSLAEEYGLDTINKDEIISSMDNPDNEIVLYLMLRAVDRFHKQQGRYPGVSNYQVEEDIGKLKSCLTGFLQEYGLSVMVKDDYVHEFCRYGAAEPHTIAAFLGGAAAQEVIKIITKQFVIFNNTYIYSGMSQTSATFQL
Numbers without * were called inactive; ? = inconclusive; . = no result shown. The list is not random: actives were taken first. Their share in the collection is about 1.9%.

SMILES	dFosB activator	Vif imaging	INS-1E GSIS act	A1 inh	Neddylation inh
O=C(Cn1cnc([N+](=O)[O-])c1)Nc1ccc(F)c(Cl)c1	2.7	0.6	1.8	.	-20.9
COc1cc(-c2cc(NC(C)=O)c3ncc(-c4ccc(F)cc4)n3c2)cc(OC)c1OC	.	-6.1	.	.	27.7
O=C(Nc1nc2ccccc2n1CCOc1ccc(Cl)cc1)c1ccco1	0.5	-3.9	.	-0.2	23.4
C[C@H](CO)N1C[C@H](C)[C@H](CN(C)C(=O)Nc2ccc3c(c2)OCO3)Oc2ccc(NC(=O)c3ccncc3)cc2CC1=O	.	.	10.7	.	.
CCOC(=O)c1cnc2ccc(OC)cc2c1Nc1ccc(N2CCN(C)CC2)cc1	35.9*	-5.4	-6.5	0.1	-23.0
CCOC(=O)C(C)Sc1nc(-c2ccco2)cc(C(F)(F)F)c1C#N (stereo unspecified)	-6.7	.	.	-1.9	40.7*
O=C(Nc1cccnc1)/C(N=Nc1cccnc1)=C(\O)c1ccccc1	-5.7	1.9	74.7*	0.0	-13.2
COc1ccc(OC)c(/C=C/C(=O)OCC(=O)NCc2cccs2)c1	-2.1	-6.2	13.6	1.1	52.0*
COc1ccc(NC(=O)CNC(=O)Cn2c(C)cc3ccccc3c2=O)cc1OC	9.7	-14.3	-8.7	0.2	0.7
CCCCn1c(=O)[nH]c(=O)c2c1nc(CN1C(=O)c3ccccc3S1(=O)=O)n2CCC	-0.4	26.5	.	1.2	-2.1
NS(=O)(=O)c1ccc(NC(=O)CCC(=O)N2CCOCC2)cc1	10.5	57.8*	6.3	-0.1	-5.5
COc1ccc(CN(C)C(=O)Cn2cc(C)c(=O)[nH]c2=O)cc1OC	-4.5	13.8	43.6*	.	-6.3
Fc1ccc(CN2C3CN(CC(F)(F)F)CC2C3c2ccc(Br)cc2)cc1 (stereo unspecified)	.	.	-44.4	.	.
O=C(Nc1ccc(O)c2c(=O)cc(-c3cccc(Cl)c3)oc12)c1cccc(Cl)c1	1.4	-0.3	.	15.1*	-17.4
O=c1c(Cl)c(NCCO)cnn1-c1cccc(Cl)c1	-0.8	0.1	46.4*	0.3	-6.2
O=C(N/N=C/c1cccc(O)c1)c1cc(-c2ccc3c(c2)OCO3)n[nH]1	41.2*	-0.9	-8.3	-1.4	1.3
Cc1cc(/C=c2/sc3nc4ccccc4n3c2=O)c(C)n1-c1ccccn1	6.5	.	-23.8	-5.1	21.4
O=C(C[C@@H]1C[C@@H]2c3cc(NC(=O)CC4CC4)ccc3O[C@@H]2[C@@H](CO)O1)NCc1ccc(-c2ccccc2)cc1	.	.	1.7	.	.
CCCNC(=O)[C@H]1[C@H](CO)[C@H]2Cn3c(ccc(C4=CCCC4)c3=O)[C@@H]1N2	.	.	16.7	.	.
Cc1ccc(C(=O)N/C(=C/c2ccc(-c3cc(C(F)(F)F)ccc3Cl)o2)C(=O)NCc2cccnc2)cc1	-3.7	-5.9	.	0.3	48.0*
O=C(CCN1C(=O)/C(=C/c2ccccc2Cl)SC1=S)NCCc1ccc(O)cc1	23.3*	-2.9	-5.7	1.0	3.0
Cc1csc(NC(=O)Cc2c(F)cccc2Cl)n1	-5.9	-2.6	9.6	0.2	-0.3
COc1ccc(CC(=O)OCN2C(=O)c3ccccc3C2=O)cc1OC	-0.1	0.6	61.6*	-0.1	-6.5
C[C@]12CCC(=O)C=C1CC[C@@H]1[C@@H]2[C@@H](O)C[C@@]2(C)[C@H]1CC[C@]2(O)C(=O)CO	1.5	-1.1	-8.7	-0.4	-3.1
CCOc1ccc(OCC)c(S(=O)(=O)NCc2ccccc2)c1	-0.1	55.4*	-1.4	2.2	-1.8
SMILES	dFosB activator	Vif imaging	INS-1E GSIS act	A1 inh	Neddylation inh
COc1ccc(OC)c(/C=C/C(=O)OCC(=O)NCc2ccccc2)c1	-0.4	-3.5	.	0.3	.
CC(C)(C)OC(=O)n1cccc1/C=C1\c2ccccc2C(=O)N1c1ccccc1	-17.9	-2.8	.	.	42.5*
CC(C)NC(=O)N1[C@H](CO)[C@H]2c3ccccc3N(C(=O)Nc3ccc(F)cc3)C[C@H]21	.	.	6.0	.	.
COc1cccc(-n2c(=O)n(Cc3ccccc3)c(=O)c3[nH]cnc32)c1C	6.7	6.0	76.3*	0.1	7.2
Cc1ccc(C(C)C)c(OCCNCCc2ccccc2)c1	-7.9	2.3	137.2*	0.1	0.5
O=C(Nc1cccnc1Cl)C1=NN(c2ccccc2)C(=O)CC1	-2.3	8.4	47.7*	0.6	-7.2
O=[N+]([O-])c1ccc(/C=N/N=C/c2ccc([N+](=O)[O-])o2)o1	-5.4	52.6*	-26.5	.	6.8
O=C(O)C(=Cc1ccccc1)Cc1ccccc1	5.5	24.1	41.4*	.	2.3
O=C(Nc1cccc2nsnc12)c1ccc2c(c1)OCCO2	-13.1	-8.6	.	-5.9	46.3*
O=C(Nc1ccc(SC(F)F)cc1)c1cccc2nc3ccccc3nc12	1.6	.	82.0*	-1.1	2.4
CC(=O)NC[C@@H]1[C@@H](c2ccc(-c3cccnc3)cc2)[C@H](CO)N1C(=O)C1CC1	.	.	5.9	.	.
COc1ccccc1N1CCN(c2ccc(N3C(=O)CCC3=O)cc2[N+](=O)[O-])CC1	-4.2	-8.0	-9.5	-0.5	-32.3
CCOC(=O)c1cnc2cc3c(cn2c1=O)CCCC3	-0.2	-7.0	.	-0.1	39.7*
C=CCN1C(=O)CSc2ccc(C(=O)OCC)cc21	-5.9	-3.9	68.6*	-0.4	3.9
O=C(NCc1ccc(F)cc1)[C@@H]1[C@@H](CO)[C@@H]2Cn3c(cccc3=O)[C@H]1N2C(=O)Cc1ccccn1	.	.	6.1	.	.
O=C(OCc1cc(=O)n2ccsc2n1)c1ccccc1NCCO	-12.6	-1.9	9.2	-1.8	39.1*
CCOc1ccc(NC(=O)COC(=O)c2ccc(S(=O)(=O)N3CCOCC3)cc2)cc1	10.2	-4.1	7.9	0.3	7.7
COc1ccccc1CNC(=O)C[C@@H]1C=C[C@@H](NC(=O)CC2CC2)[C@@H](CO)O1	.	.	-2.8	.	.
Cc1noc(C)c1NC(=O)N[C@H]1CC[C@@H](CC(=O)Nc2ccccc2)O[C@@H]1CO	.	.	-5.1	.	.
CS(=O)(=O)c1sc(C#N)c2c1C(=O)CC(c1ccccc1)C2 (stereo unspecified)	-11.6	-0.7	64.3	56.6*	-241.0
CCCOc1ccc2c(c1)C(=NN=C(N)N)c1cc(OCCC)ccc1-2	34.6*	-12.1	124.0	0.2	-9.3
CC(=O)N1[C@@H](CO)[C@H](c2ccccc2)C12CN(C(=O)c1ccccc1)C2	.	.	7.2	.	.
Cc1cc(C)c2c(N)c(C(=O)c3ccccc3)oc2n1	-14.4	-0.8	.	.	8.4
Cc1ccccc1N(C(=O)c1snc(C(N)=O)c1N)C(C(=O)NC1CCCC1)c1ccco1 (stereo unspecified)	-2.9	-3.3	-14.3	.	.
O=C(Nc1ccc(F)cc1)N[C@H]1CC[C@@H](CC(=O)N2CCCCC2)O[C@H]1CO	.	.	-8.3	.	.
Cc1c(Cc2ccccc2)c(=O)oc2c(C)c(OCC(=O)NCc3ccccn3)ccc12	-6.4	-20.0	3.7	-0.2	19.0
